Results reported in PubChem BioAssay AID624126 (The Scripps Research Institute Molecular Screening Center, 2012).
“And” between values parts separate entries of the source, which are not always exact repeats. Equal entries are not always repeated. Screen size: about 360,000 compounds; about 1,400 (0.39%) were called active. This is one part of a sample in which actives are shown more often than they occur. A number with no mark means an inactive call.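 The calls were made as follows: active = activation above its plate's cutoff, the mean activation of sample wells plus 3 SD; inactive = the rest.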

These compounds were tested against Muscarinic acetylcholine receptor M4 (Homo sapiens) (UniProt P08173) (assay: human M4 muscarinic receptor positive allosteric modulators, primary screen, CHO-K1 cells, Fluo-8 calcium fluorescence (AID 624126)). Settings: CHO-K1 hM4/Gqi5, Fluo-8 calcium fluorescence, ACh EC20; at 3 µM; hits give high values; 0% = ACh EC20, 100% = maximal ACh.
Muscarinic acetylcholine receptor M4 (Homo sapiens), sequence (P08173 whole entry, looked up): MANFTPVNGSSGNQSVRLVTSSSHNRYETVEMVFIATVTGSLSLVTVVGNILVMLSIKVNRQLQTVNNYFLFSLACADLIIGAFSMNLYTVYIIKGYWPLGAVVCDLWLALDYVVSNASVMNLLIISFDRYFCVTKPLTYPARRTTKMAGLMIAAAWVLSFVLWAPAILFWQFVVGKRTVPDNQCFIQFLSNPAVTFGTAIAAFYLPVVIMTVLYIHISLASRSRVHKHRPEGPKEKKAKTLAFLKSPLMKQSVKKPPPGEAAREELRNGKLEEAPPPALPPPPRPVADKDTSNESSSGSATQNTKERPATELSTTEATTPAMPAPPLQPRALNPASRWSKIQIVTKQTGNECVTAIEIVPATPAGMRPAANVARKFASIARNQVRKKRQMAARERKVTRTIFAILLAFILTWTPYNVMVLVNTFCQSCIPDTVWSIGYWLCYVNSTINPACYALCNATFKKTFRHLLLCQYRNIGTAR
With `CC(C)NC(=O)C(=O)N/N=C/c1ccco1` the activation was 23.7% (active).
In the case of `CC(C)(C)C(=O)CN1C2=NCCN2c2ccccc21`, the activation is reported as -8.44%.
`O=C(Nc1ccccc1-c1ccccc1)c1ccccc1[N+](=O)[O-]` gave an activation of -0.05%.
For `O=C(C(NS(=O)(=O)c1cccc2nsnc12)c1ccccc1)N1CCN(c2ccccn2)CC1` (stereo unspecified), the activation was -11.9%.
In the case of `COc1ccc(CC(=O)N2N=C(C)CC2(O)C(F)(F)F)cc1` (stereo unspecified), the activation is reported as 24% (active).
`CCOc1ccc(-n2c(SCC(=O)Nc3cc(C(=O)O)ccc3Cl)nc3ccccc3c2=O)cc1` was tested, and the activation was 17.1% (active).
`CC1CN(CCOc2ccccc2[N+](=O)[O-])CC(C)O1` (stereo unspecified) gave an activation of 1.64%.
For `COc1ccc(C(=O)Nc2ccc(S(=O)(=O)Nc3onc(C)c3C)cc2)cc1OC`, the activation was 31.2% (active).
In the case of `CC1=NN(C(=O)CCc2ccccc2O)C(O)(C(F)(F)F)C1` (stereo unspecified), the activation is reported as 5.29%.
In the case of `Cc1c(C(=O)NNC(=O)c2ccncc2)oc2ccccc12`, the activation is reported as 5.49%.
With `O=[N+]([O-])c1ccc(N2CCN(S(=O)(=O)c3ccc4ccccc4c3)CC2)cc1NCc1ccco1` the activation was 14%.
For `COC(=O)CSc1nnc(NC(=O)CCc2ccccc2)s1`, the activation was 19.8% (active).
`Cc1cc(NS(=O)(=O)c2ccc(NC(=O)c3cccc(OC(F)F)c3)cc2)nc(C)n1` showed an activation of 3.12%.
With `O=C(CCN1C(=O)c2ccccc2C1=O)NCCCn1ccnc1` the activation was 8.67%.
For `CCOC(=O)c1cnc2ccc(F)cc2c1Nc1ccc2c(c1)OCCO2`, the activation was 27.1% (active).
Work on `O=C(NCc1ccc2c(c1)OCO2)c1c(-c2ccsc2)sc2ccccc12` yielded an activation of -3.52%.
`Cc1ccccc1NC(=O)NC1(C(=O)N2CCCC2)CCCCC1` was tested, and the activation was 9.77%.
Work on `CN(CC(=O)NCc1ccc2c(c1)OCO2)CC(=O)Nc1ccc(F)c(F)c1F` yielded an activation of -5.56%.
With `COc1ccc(/C(N)=N/OC(=O)CCCc2ccccc2)cc1` the activation was 1.71%.
`COc1cc(C(=O)N2CCN(C3CCC(C)CC3)CC2)cc(OC)c1OC` (stereo unspecified) gave an activation of -7.26%.
Compound `O=C(CNC(=O)C12CC3CC(CC(C3)C1)C2)OCC(=O)N1CCCCC1` has an activation of -2.08%.
`Cc1c(-c2cccc(Cl)c2)nc2ccccc2c1C(=O)OCC(=O)N(C)C1CCS(=O)(=O)C1` (stereo unspecified) was tested, and the activation was 22.5% (active).
`CCN(CC)c1ccc(C(=O)OCC(=O)c2ccco2)cc1` showed an activation of -1.72%.
In the case of `Cc1ccc(-n2ncc3c(Nc4cccc(C(=O)O)c4)ncnc32)cc1`, the activation is reported as 29.6% (active).
Work on `CSc1ncccc1C(=O)Nc1cccc(S(=O)(=O)N2CCOCC2)c1` yielded an activation of 7.64%.
For `COc1ccc(CCNC(=O)COC(=O)c2ncc(Cl)c(Cl)c2Cl)cc1OC`, the activation was 0.15%.
`COc1ccc(CCNC(=O)COC(=O)c2cc(=O)c3ccccc3o2)cc1` was tested, and the activation was 26.3% (active).
Work on `CCS(=O)(=O)Nc1cccc(-c2cc(-c3ccccc3)c3cc(C)ccc3n2)c1` yielded an activation of -23%.
In the case of `CCCOc1ccc(C2=CSC3=NCCN23)cc1Cl`, the activation is reported as 15.8% (active).
Work on `Cc1ccc(C(=O)C(C)OC(=O)Cc2n[nH]c(=O)c3ccccc23)cc1C` (stereo unspecified) yielded an activation of -4.11%.
With `CC(C)Oc1ccc(C(=O)Nc2cc(=O)n(C)c(=O)n2C)cc1` the activation was 5.54%.
With `N/C(=N\OC(=O)CCc1ccccc1)c1cccnc1` the activation was 24.5% (active).
Work on `O=C(c1cnccn1)N1CCN(S(=O)(=O)c2cccc(Cl)c2)CC1` yielded an activation of 1.28%.
`CCc1ccccc1OCC(=O)Nc1ccc2c(c1)OCCO2` gave an activation of -2.66%.
For `Cc1cnc(C(=O)N2CCCC(N3CCN(c4ccccc4F)CC3)C2)cn1` (stereo unspecified), the activation was 6.32%.
`COc1ccc(N2CCN(C(c3cc4ccc(C)cc4[nH]c3=O)c3nnnn3C3CCCC3)CC2)cc1` (stereo unspecified) gave an activation of -3.66%.
Compound `C/C(=N\NC(=O)c1cccc([N+](=O)[O-])c1)c1cccnc1` has an activation of 1.53%.
In the case of `COc1ccc(CCNC(=O)CCn2c(=O)oc3ccccc32)cc1OC`, the activation is reported as 5.54%.
In the case of `Cc1ccc(Cn2c(=N)c(S(=O)(=O)c3ccc(C)cc3)cc3c(=O)n4ccccc4nc32)cc1`, the activation is reported as 3.3%.
Work on `COCCn1nnnc1C(c1cc2ccc(OC)cc2[nH]c1=O)N1CCc2ccccc2C1` (stereo unspecified) yielded an activation of -1.22%.
Work on `CN1CCN(C(=O)N2c3ccccc3CCc3ccccc32)CC1` yielded an activation of -20.3%.
For `CCOC(=O)c1c(NC(=O)C2CC=CCC2C(=O)O)sc(C)c1CC` (stereo unspecified), the activation was 0.65%.
Compound `O=C(Cc1ccc(S(=O)(=O)N2CCOCC2)s1)Nc1ccc(Br)c(C(F)(F)F)c1` has an activation of -10.2%.
`CCc1nnc(NS(=O)(=O)c2ccc(NC(=O)c3cccc(OC(F)(F)C(F)F)c3)cc2)s1` was tested, and the activation was 13.1% (active).
With `CN(CC(=O)NCCc1ccc(F)cc1)CC(=O)Nc1ccc(F)c(F)c1F` the activation was 21.1% (active).
Work on `CCOC(=O)c1cc(C(C)C)sc1NC(=O)COC(=O)c1nccnc1N` yielded an activation of 17%.
`COC(=O)c1c(NC(=O)COc2ccc(Cl)cc2Cl)sc2c1CC(C)(C)NC2(C)C` gave an activation of 14.6%.
In the case of `COc1cc(/C=C/C(=O)N2CCc3ccccc3C2)cc(OC)c1OC`, the activation is reported as -4.53%.
`O=C1CN(C(=O)CN2C(=O)NC3(CCCCC3)C2=O)c2ccccc2N1` showed an activation of 3.42%.
Work on `COc1ccc(N2CC(C(=O)N[C@@H](C)C(=O)N3CCCCC3)CC2=O)cc1` (stereo partly specified) yielded an activation of -1.42%.
In the case of `CC(=O)c1sc(N)nc1C`, the activation is reported as 3.44% and -1.75%.
Compound `Cc1csc(SCC(=O)N(c2ccccc2)C(C)C)n1` has an activation of 1.05%.
Compound `CC(Sc1nnc2c(n1)C1CCC2(C)C1(C)C)C(=O)Nc1ccccc1` (stereo unspecified) has an activation of -0.53%.
`CC(C)(C(=O)N1CCC1(C)C(=O)NS(=O)(=O)c1ccc(Br)cc1)c1ccccc1` (stereo unspecified) was tested, and the activation was 1.17%.
For `C=CCOc1ccc(/C=C/C(=O)OC(C)C(=O)Nc2ccc(NC(C)=O)cc2)cc1` (stereo unspecified), the activation was 0.99%.
`CCOc1ccc(/C=C/C(=O)N(CC)CC(=O)NCc2cccs2)cc1OC` showed an activation of -5.1%.
`COc1ccc(C(=O)N/N=C2\CCS(=O)(=O)c3ccc(F)cc32)cc1OC` gave an activation of 2.71%.
In the case of `Cc1c(C=O)c2ccccc2n1CC(=O)O`, the activation is reported as 4.05%.
For `CCCCc1ccc(NC(=S)N2CCCC(CO)C2)cc1` (stereo unspecified), the activation was 0.72%.
`CCc1ccccc1OCC(=O)Nc1nnc(C2CC2)s1` showed an activation of 2.68%.
For `CC(=O)NCC(=O)N(C)C(C(=O)Nc1ccc2c(c1)OCCO2)c1ccccc1` (stereo unspecified), the activation was 16.8% (active).
`CC(Nc1nc(C(F)(F)F)nc2ccccc12)c1cccs1` (stereo unspecified) showed an activation of -11.8%.
With `Cn1c(SCC(=O)c2ccc(F)cc2)nnc1-c1ccccn1` the activation was -3.85%.
In the case of `CCOc1ccc(NC(=O)CSc2nc3ccccc3c(=O)n2Cc2cccs2)cc1`, the activation is reported as -2.3%.
For `Cc1ccc(C)c(NC2=NCC(=O)N2c2ccc3c(c2)OCCO3)c1`, the activation was -2.16%.
For `Cc1ccc2nc(-c3ccncc3)cc(C(=O)Nc3ccncc3)c2c1`, the activation was 20.7% (active).
In the case of `COc1cccc(CN(C)CC(=O)Nc2sc3c(c2C#N)CCC3)c1`, the activation is reported as -0.97%.
For `Cc1ccccc1OCC(=O)N(Cc1cccc(F)c1)C1CCS(=O)(=O)C1` (stereo unspecified), the activation was 0.66%.
`CCOC(=O)C1CCN(C(=O)/C=C/c2cc(OC)c(OC)c(OC)c2)CC1` was tested, and the activation was 0.77%.
In the case of `Cc1nc2sc(C(c3ccco3)N3CCC4(CC3)OCCO4)c(O)n2n1` (stereo unspecified), the activation is reported as 5.78%.
For `CC(OC(=O)/C=C/c1ccccc1)C(=O)Nc1ccc(C(N)=O)cc1` (stereo unspecified), the activation was 5.82%.
With `COc1ccc(/C=C/C(=O)N2CCCC2)cc1OC` the activation was 31.3% (active).
In the case of `CC(C)c1nc(CNC(=O)CC2C(=O)NCCN2Cc2cccc(F)c2F)cs1` (stereo unspecified), the activation is reported as -2.59%.
`Cc1cc(C)c(C)c(S(=O)(=O)N2CCN(C(=O)c3ccc4c(=O)n5c(nc4c3)CCC5)CC2)c1C` was tested, and the activation was -1.12%.
In the case of `O=C(OCC(=O)N(CCc1ccccc1)Cc1ccccc1)c1ccccc1[N+](=O)[O-]`, the activation is reported as -11%.
`CC(Sc1ncnc2c1cnn2-c1ccccc1)C(=O)Nc1ccc(N2CCOCC2)cc1` (stereo unspecified) was tested, and the activation was 23.6% (active).
With `COC(=O)c1ccc(OC(=O)c2nn(C)cc2Cl)c(OC)c1` the activation was 22% (active).
`Cc1ccc(C(=O)NCC(=O)NCc2cc(=O)n(C)c(=O)n2C)cc1` was tested, and the activation was -0.97%.
`Cc1nc(N)sc1N=Nc1c(C)n(C)n(-c2ccccc2)c1=O` was tested, and the activation was 3.22%.
`O=C(Nc1c(Cl)cccc1Cl)C1CCC1` gave an activation of 11.8%.
In the case of `CCOC(=O)c1sc(NC(=O)C2CSC3(C)CCC(=O)N23)nc1C` (stereo unspecified), the activation is reported as 2.06%.
`CN=C(NC#N)NCCSCc1nc[nH]c1C` showed an activation of -5.15%.
`CCCC[C@@H]1CN=C(N)N1CCc1cc(C(F)(F)F)cc(C(F)(F)F)c1` was tested, and the activation was -12.2%.
`Cc1cccc(OCCC(=O)Nc2ccccc2C(N)=O)c1` was tested, and the activation was 0.92%.
`O=C(CCC(=O)OCC(F)(F)C(F)F)NCc1ccccc1` gave an activation of -1.61%.
`O=C(CCc1nc(-c2ccccc2)no1)Nc1cccc(C(=O)NC2CC2)c1` was tested, and the activation was 10.1%.
In the case of `COc1ccccc1N1CCN(Cc2ccc(OC)c3ccccc23)CC1`, the activation is reported as -3.43%.
`CCN(CC)S(=O)(=O)c1ccc2c3c(cccc13)C(=O)S2` was tested, and the activation was -6.1%.
In the case of `O=C(NCc1ccncc1)NC12CC3CC(CC(C3)C1)C2`, the activation is reported as 21.2% (active).
`CCN(C(=O)COC(=O)c1ccc(COc2ccc3c(C)cc(=O)oc3c2)cc1)C1CCS(=O)(=O)C1` (stereo unspecified) was tested, and the activation was -5.76%.
Work on `N/C(=N\OC(=O)CCc1ccccc1)c1ccc(Cl)cc1` yielded an activation of 12.9%.
